Measured values: PubChem BioAssay AID1508624 (National Center for Advancing Translational Sciences (NCATS), 2021)
Out of some 48,000 compounds screened, about 120 (0.25%) were called active. Not shown: some 4% with an inconclusive outcome. Calls come from the whole dose curve; as a rule, active = well fitted activation curve with a large enough effect; inconclusive = small, poorly fitted or top-dose-only effect, or another doubt; inactive = no such curve, though single readings can be large or run the other way. Shown is part of a subset that was picked to be rich in actives. Entries that show only a call come without a potency.
Potency is the fitted concentration of half-maximal effect.

Assay: Primary qHTS for Identification of Small Molecule Activators of Huntingtin-Antisense Promoter Activity; note: nearly all actives have a fitted effect of over 55% in size
Settings: HEK293 HTT-AS promoter firefly luciferase reporter, 24 h; series mostly up to 57.5 µM
Text: Assay Provider: Russell L. Margolis M.D.
Department Neurology, Johns Hopkins University School of Medicine, Baltimore, MD
Huntington's Disease (HD) is a neurodegenerative disorder caused by a CAG repeat expansion in exon 1 of huntingtin (HTT). While there are currently no disease-modifying treatments for HD, recent efforts have focused on development of nucleotide-based therapeutics to lower HTT expression. As an alternative to siRNA or oligonucleotide methods, we hypothesized that suppression of HTT expression might be accomplished by small molecules that either (1) directly decrease HTT expression by suppressing HTT promoter activity or (2) indirectly decrease HTT expression by increasing the promoter activity of HTT-AS, the gene antisense to HTT that appears to inhibit expression of HTT.
We developed and employed a high throughput screen for modifiers of HTT and HTT-AS promoter activity using luminescent reporter HEK293 cells; of the 52,041 compounds tested, we identified 898 replicable hits. We used a rigorous stepwise approach to assess compound toxicity and the capacity of the compounds to specifically lower huntingtin protein in 5 different cell lines, including HEK293 cells, HD lymphoblastoid cells, mouse primary neurons, HD iPSCs differentiated into cortical-like neurons, and HD hESCs. We found no compounds which were able to lower huntingtin without lowering cell viability in all assays, though the potential efficacy of a few compounds at non-toxic doses could not be excluded.
SEQUENCE No. (1, 2, 3, etc.); […] (e.g., Cells, Incubation, Reagent, etc.); VALUE and DESCRIPTION.
1; Reagent; 4 uL; 2,500 Hek293 luciferase reporter cells per wells
3; Compound; 23 nL; Control inhibitor / compound library
5; Reagent; 2.5 uL; Firefly Luc reagent; Dual-Glo Luciferase Reporter Assay System (Promega)
6; Time; 10 min; room temperature incubation
7; Detection; Luminescence; FLuc
NOTES (numbers refer to sequence above)
1; High-throughput screening, measuring luminescence from a Hek293 luciferase reporter, was performed in 1,536 well white-walled tissue-culture treated plates. 2,500 cells were plated in 4 µL of Opti-MEM per well using a Multidrop Combi Reagent Dispenser (ThermoFisher).
2; Assay plates were cultured for 24 hours.
3; Control inhibitor (PTC124; final concentration of 50 uM) and compound library (at final concentrations of 460 nM - 57.5 uM) were added to the assay plate using the Kalypsis Pintool Robotic System equipped with 1536 pinheads.
4; Cells were then incubated for 24 hours at 37 degrees C prior to luminescence measurements.
5; In all cases, luminescence was measured using the Dual-Glo Luciferase Reporter Assay System (Promega) following the manufacturer's instructions.
6; Room temperature incubation.
7; Luminescence signal was obtained using the PerkinElmer ViewLux plate reader. Results were normalized to vehicle control (0% activity) and zero RLU (-100% activity).
In the case of `CCCN(CCC)C(=O)C(Cc1ccccc1)NS(=O)(=O)c1ccc2c(c1)c(=O)n(C)c(=O)n2C` (configuration not stated), the activity change, positive = activation was “inactive”. In the case of `COc1ccc(CN2C(=O)C(NC(=O)c3cccc(C)c3)(C(F)(F)F)N=C2c2ccccc2)cc1` (configuration not stated), the activity change, positive = activation was “inactive”. In the case of `Cc1nnc(SCC(=O)NCc2ccccc2Cl)c2nn(-c3ccccc3)c(C)c12`, the activity change, positive = activation was “inactive”. With `COc1ccc(Cl)cc1NC(=O)CSc1nc2ccccc2c2nc(-c3ccccc3)nn12` the activity change, positive = activation was “inactive”. For `COc1cccc(NC(=O)N(Cc2cn(C)c3ccccc23)C2CCCCCC2)c1`, the activity change, positive = activation was “inactive”. For `COCCCNC(=O)c1ccc(NC(=O)c2nsc3ccccc23)cc1`, the activity change, positive = activation was “inactive”. For `Cc1cccc(N2CCN(C(=O)Cn3ncc4c5ccccc5n(C)c4c3=O)CC2C)c1` (configuration not stated), the activity change, positive = activation was “inactive”. For `Cc1ccc(-c2cnc(NCc3ccc(C(C)C)cc3)n2C)cc1`, the activity change, positive = activation was “inactive”. In the case of `Cc1ccc(OCC(=O)OCc2cc(=O)n3nc(C4CC4)sc3n2)cc1C`, the activity change, positive = activation was “inactive”. For `CCN(CC)CCNc1ncnc2c1cnn2-c1cc(Cl)ccc1C`, the activity change, positive = activation was “inactive”. In the case of `CSc1ccc(C2C(C(=O)Nc3ccccc3)=C(C)Nc3nc4ccccc4n32)cc1` (configuration not stated), the activity change, positive = activation was “inactive”. With `Cc1cccc(C)c1-n1ncc(C(=O)NCCCN2CCCCC2)c1C1CCN(C(=O)OC(C)(C)C)CC1` the activity change, positive = activation was “inactive”. In the case of `CCOc1ccc(Nc2oc(/C=C/c3ccc(F)cc3)nc2C#N)cc1`, the activity change, positive = activation was “inactive”. For `CCCN(CCC)S(=O)(=O)c1ccc(C(=O)Nc2sc3c(c2C(=O)OC)CCN(CC)C3)cc1`, the activity change, positive = activation was “inactive”. With `CCn1c(CN2CCC(C)CC2)nc2cc(NC(=O)c3ccccc3[N+](=O)[O-])ccc21` the activity change, positive = activation was “inactive”. In the case of `COc1ccc(NC(=O)CCc2nnc3n(CC(C)C)c(=O)c4ccccc4n23)cc1OC`, the activity change, positive = activation was “inactive”. In the case of `CCOc1ccc(CCNC(=O)c2csc3c2CCCCC3)cc1`, the activity change, positive = activation was “inactive”. With `CC1CCCN(S(=O)(=O)c2ccc3[nH]c(=O)cc(C(=O)NCCc4ccc(Cl)cc4)c3c2)C1` (configuration not stated) the activity change, positive = activation was “inactive”. With `Cc1ccc(C)c(N2CCN(CCCNC(=O)Nc3ccc(Cl)cc3)CC2)c1` the activity change, positive = activation was “inactive”. With `COc1ccc(-c2cn3nc(N4CCC(C(=O)Nc5cccc(C)c5C)CC4)sc3n2)cc1` the activity change, positive = activation was “inactive”. For `CCc1ccc(C2C(C(=O)Nc3ccccc3)=C(C)Nc3c(C(=O)Nc4ccc(C)cc4)cnn32)cc1` (configuration not stated), the activity change, positive = activation was “inactive”. For `CCCCC12CN3CC(C)(CN(C1)C3c1ccc(O)c(OC)c1)C2=O` (configuration not stated), the activity change, positive = activation was “inactive”. In the case of `CC(C)CNc1ncnc2c1nnn2C`, the activity change, positive = activation was “inactive”. For `O=C(NC1CC(=O)N(c2ccc(F)cc2)C1)c1cccs1` (configuration not stated), the activity change, positive = activation was “inactive”. For `CC(C)(C)c1ccc(C(=O)NCC(c2ccc(Cl)cc2)N2CCOCC2)cc1` (configuration not stated), the activity change, positive = activation was “inactive”. For `Cc1cc(C)cc(NC(=O)Cn2nc(N3CCN(c4ccccc4)CC3)ccc2=O)c1`, the activity change, positive = activation was “inactive”. In the case of `Cc1nn(-c2ccc(F)cc2)c(-n2cccc2)c1C(=O)N1CCN(c2ccccc2)CC1`, the activity change, positive = activation was “inactive”. With `COc1ccc(-c2nnc(SCC(=O)Nc3ccccc3C)o2)cc1OC` the activity change, positive = activation was “inactive”. With `Cc1cccn2c(=O)c3cc(C(=O)NC(C)c4ccccc4)c(=N)n(CCCO)c3nc12` (configuration not stated) the activity change, positive = activation was “inactive”. For `COc1cc(OC)cc(C(=O)Nc2ccc3nc(Nc4cccc(C(F)(F)F)c4)cc(C)c3c2)c1`, the activity change, positive = activation was “inactive”. With `CC(C)CNc1ccnc(NCc2csc(-c3ccccc3)n2)n1` the activity change, positive = activation was “inactive”. In the case of `O=C(CSc1nccn1-c1ccc(F)cc1)Nc1cccc2ccccc12`, the activity change, positive = activation was “inactive”. For `O=S(=O)(c1ccc2nc(N3CCN(c4cccc(Cl)c4)CC3)ccc2c1)N1CCCCC1`, the activity change, positive = activation was “inactive”. With `COc1cc(-c2nnn(CC(=O)NCc3ccccc3)n2)cc(OC)c1OC` the activity change, positive = activation was “inactive”. For `CC(C)c1ccc(C2CC(=O)N3CN(C4CCCCC4)CSC3=C2C#N)cc1` (configuration not stated), the activity change, positive = activation was “inactive”. In the case of `CO[C@@H]1[C@@H](O)[C@H](O)[C@@H](n2c3c(Cl)cccc3c3c4c(c5c6cccc(Cl)c6[nH]c5c32)C(=O)NC4=O)O[C@@H]1CO`, the activity change, positive = activation was “inactive”. For `Cc1c(-c2nsc(NC(=O)c3cccc(Cl)c3)n2)nnn1-c1ccccc1C(F)(F)F`, the activity change, positive = activation was “inactive”. With `CCC(=O)N1c2ccccc2CC1C(=O)N1CCN(c2cccc(OC)c2)CC1` (configuration not stated) the activity change, positive = activation was “inactive”. For `COc1ccccc1N1CCN(c2ncnc3onc(-c4ccc(F)cc4)c23)CC1`, the activity change, positive = activation was “inactive”. With `CC1CCN(c2nc3ccc(C(=O)N4CCN(c5ccccc5)CC4)cc3s2)CC1` the activity change, positive = activation was “inactive”. In the case of `CSc1nc(Nc2ccc(F)cc2)cc(-c2ccccc2)n1`, the activity change, positive = activation was “inactive”. For `O=C(CC(c1cccs1)N1Cc2ccccc2C1=O)Nc1ccc(F)cc1F` (configuration not stated), the activity change, positive = activation was “inactive”. With `Cc1ccc2onc(CC(=O)N3CCN(c4ccc(Cl)cc4)CC3)c2c1` the activity change, positive = activation was “inactive”. For `Cc1ccc(Cl)cc1N(C)C(=O)C1CCCN(c2ncnc3onc(-c4ccc(F)cc4)c23)C1` (configuration not stated), the activity change, positive = activation was “inactive”. With `CCOc1ccc(CNC(=O)c2ccc3c(c2)nnn3C2CCCC2)cc1` the activity change, positive = activation was “inactive”. In the case of `Cc1ccc(-c2nnc(SCc3ccccc3C)o2)cc1`, the Potency was 14.1 µM (active). For `Cc1cc(C)cc(NC(=O)Cn2c(=O)c3ccccc3n3nncc23)c1`, the activity change, positive = activation was “inactive”. In the case of `CCOc1ccccc1C(=O)NCc1ccc2c(c1)CCN2C(=O)c1ccc(F)cc1`, the activity change, positive = activation was “inactive”. For `Cc1cc(Cl)ccc1NC(=O)Cc1ccc(NC(=O)N2CCCCc3ccccc32)cc1`, the activity change, positive = activation was “inactive”. In the case of `CCOC(=O)c1ccccc1NC(=O)c1nn(-c2ccc(OC)c(Cl)c2)c(=O)c2c1c1ccccc1n2C`, the activity change, positive = activation was “inactive”. In the case of `Cn1cc(S(=O)(=O)N2CCCCCC2)cc1C(=O)N1CCN(c2ccc(F)cc2)CC1`, the activity change, positive = activation was “inactive”. For `O=c1c(=O)n(Cc2c(F)cccc2Cl)ccn1Cc1ccccc1`, the activity change, positive = activation was “inactive”. With `Fc1ccc(CN2CCc3nc(Nc4ccccc4)ncc3C2)cc1F` the activity change, positive = activation was “inactive”. In the case of `CCOC(=O)c1ccc(NC(=O)CC2C(=O)N(c3ccccc3)C(=O)N2Cc2cccs2)cc1` (configuration not stated), the activity change, positive = activation was “inactive”. With `Cc1ccc(N2CC(NC(=O)Cc3cccs3)CC2=O)cc1` (configuration not stated) the activity change, positive = activation was “inactive”. In the case of `Cc1cc(Cl)ccc1OCC(=O)N(Cc1ccc(N(C)C)cc1)C1CCS(=O)(=O)C1` (configuration not stated), the activity change, positive = activation was “inactive”. In the case of `COc1ccc(Cl)cc1NC(=O)Cn1c(=O)c2ccccc2n2nncc12`, the activity change, positive = activation was “inactive”. In the case of `CCOc1ccc(NC(=O)CC2C(=O)N(c3cccc(OC)c3)C(=O)N2C2CCCCC2)cc1` (configuration not stated), the activity change, positive = activation was “inactive”. For `COc1cccc(CNC(=O)Cn2ncn3c(cc4ccccc43)c2=O)c1`, the activity change, positive = activation was “inactive”. For `CCn1cc(C(=O)N2CCN(c3cc(Cl)ccc3C)CC2)c(=O)c2cc(S(=O)(=O)N3CCCC3)ccc21`, the activity change, positive = activation was 10.5% [at 11.5 µM, percent change from vehicle, -100% = no light] (inactive). With `Cc1ccccc1CCNC(=O)C1CCN(c2nc3ccccc3nc2C(F)(F)F)CC1` the activity change, positive = activation was “inactive”. In the case of `CCOc1ccc(NC(=O)c2c(NC(=O)Cc3ccccc3)sc3c2CCCCC3)cc1`, the activity change, positive = activation was “inactive”.
